# Experimental data reported in PubChem BioAssay.
# Calls of active or inactive are those of the source. Unless noted, how the calls were made is not given here.
# Tests used:
# [1] = system: Wnt5a (protein binding on small-molecule microarray); assay: Wnt5a binders on small-molecule microarray, primary screen, biophysical, 635/667 nm fluorescence (AID 1142); settings: 635 nm fluorescence, higher = more signal;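 further: fluorescence read at 667 nm with signal to noise per printed feature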
# [2] = cell viability in Huh7 cells, primary screen, cytotoxicity control for HCV replication inhibitor project, CellTiter-Glo luminescence, basal, 48 h (AID 1143); settings: Huh7 HCV replicon, higher = more signal, called active from +8 up or from −8 down;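 further: Huh7 hepatoma cells carrying a hepatitis C replication reporter with no stimulus; test concentration not given here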
# [3] = P. aeruginosa biofilm formation inhibitors, primary screen, PAO1 strain, BacTiter-Glo luminescence, LB-PBS (AID 1144); settings: 12 h, higher = more signal
# [4] = CREB reporter modulators without forskolin, primary screen, cell-based, PC12, CRE-LacZ reporter, unstimulated (AID 1145); settings: no forskolin, luminescence, 4.5 h, higher = more signal, called active from +8 up or from −8 down
# [5] = CREB reporter modulators under forskolin, primary screen, cell-based, PC12, CRE-LacZ reporter, forskolin-stimulated (AID 1146); settings: luminescence, 4.5 h, higher = more signal, called active from +8 up or from −8 down;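 further: PC12 cells with 6xCRE LacZ reporter stimulated by forskolin 10 µM; beta-galactosidase reporter signal reflecting CREB driven transcription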
# [6] = biological target: Streptavidin (Streptomyces avidinii) (UniProt P22629); assay: streptavidin binders on small-molecule microarray, primary screen, artefact control for SMM compound annotation, biophysical, 635/667 nm fluorescence (AID 1147); settings: streptavidin binding, higher = more signal;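 further: signal reflects streptavidin binding to arrayed compounds as a control protein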
# Sequence of Streptavidin (Streptomyces avidinii) (P22629 whole entry, looked up): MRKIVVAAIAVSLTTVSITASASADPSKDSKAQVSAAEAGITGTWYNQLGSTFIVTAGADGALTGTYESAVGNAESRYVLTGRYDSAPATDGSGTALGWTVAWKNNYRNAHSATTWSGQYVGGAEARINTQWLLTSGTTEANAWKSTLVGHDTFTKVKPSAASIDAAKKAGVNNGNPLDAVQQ
# [7] = small-molecule binders of probe aInhba, primary screen, biochemical, small-molecule microarray, 635/667 nm fluorescence (AID 1148); settings: higher = more signal;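 further: score merges 667nm spot fluorescence with signal-to-noise for antibody binding to printed compounds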
# Torsin-1A (Homo sapiens) [8] = biological target: Torsin-1A (Homo sapiens) (UniProt O14656); assay: torsin A binders from cell lysate, primary screen, small-molecule microarray, wild-type, 635/667 nm (AID 1149); settings: COS7 hTOR1A-WT lysate, 635 nm fluorescence, higher = more signal
# Sequence of Torsin-1A (Homo sapiens) (O14656 whole entry, looked up): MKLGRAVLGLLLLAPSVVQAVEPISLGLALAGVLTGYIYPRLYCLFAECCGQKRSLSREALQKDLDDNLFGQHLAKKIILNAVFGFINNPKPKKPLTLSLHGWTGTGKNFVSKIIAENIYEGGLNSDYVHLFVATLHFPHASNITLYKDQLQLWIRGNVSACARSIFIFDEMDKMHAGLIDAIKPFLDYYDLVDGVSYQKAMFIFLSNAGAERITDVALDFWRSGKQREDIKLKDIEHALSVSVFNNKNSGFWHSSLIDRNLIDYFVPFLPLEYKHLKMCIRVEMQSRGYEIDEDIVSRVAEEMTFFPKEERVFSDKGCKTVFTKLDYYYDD
# Torsin-1A (Homo sapiens) [9] = biological target: Torsin-1A (Homo sapiens) (UniProt O14656); assay: small-molecule binders of mutant TOR1A in lysate, primary screen, cell lysate, small-molecule microarray, COS7 lysate, 635/667 nm fluorescence (AID 1150); settings: COS7 hTOR1A mutant lysate, 635 nm fluorescence, higher = more signal;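 further: score pools 667 nm emission and signal to noise measuring lysate protein binding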
# [10] = system: Sonic hedgehog protein (Shh); assay: small-molecule binders of Shh protein, primary screen, biochemical, small-molecule microarray, 635/667 nm fluorescence (AID 1151); settings: small-molecule microarray binding, 635 nm fluorescence; higher = more signal;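 further: Shh protein binding to compounds spotted on small-molecule microarray slides; score combines spot fluorescence intensity with signal-to-noise across triplicate slides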
# [11] = E. coli DRC41 culture turbidity changes, primary screen, E. coli filamentation inducer project, strain DRC41, OD650, 48 h (AID 1152);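 further: E. coli MC1000 strain DRC41 lacking acrAB efflux pump and sulA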; settings: E. coli DRC41 (acrAB sulA), higher = more signal, called active from +8 up or from −8 down
# [12] = small-molecule binders of probe aLefty1, primary screen, biochemical, small-molecule microarray, 635/667 nm fluorescence (AID 1153); settings: higher = more signal;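 further: score merges spot fluorescence with signal-to-noise ratio from the scanned slide images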
# [13] = PSAC antagonists in infected red cells, primary screen, cell-based, P. falciparum Indochina, OD700, 1 h (AID 1154); settings: P. falciparum Indochina infected RBC osmotic lysis, higher = more signal, called active from +8 up or from −8 down
# [14] = PSAC antagonists in infected red cells, primary screen, cell-based, P. falciparum Indochina, OD700, 2 h (AID 1155);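 further: lysis reports solute entry through the parasite surface anion channel PSAC; channel blockers reduce lysis of infected cells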; settings: P. falciparum Indochina infected erythrocytes, osmotic lysis OD700; higher = more signal, called active from +8 up or from −8 down
# [15] = osmotic lysis modulators in infected erythrocytes, primary screen, PSAC antagonist project, cell-based, P. falciparum Indochina, OD700, 3 h (AID 1156); settings: higher = more signal, called active from +8 up or from −8 down
# [16] = PSAC antagonists in infected red cells, primary screen, cell-based, P. falciparum Indochina, OD700, 18 h (AID 1157); settings: P. falciparum Indochina infected erythrocytes, osmotic lysis OD700, 18 h; higher = more signal, called active from +8 up or from −8 down
# [17] = modulators of S6 phosphorylation in cells, primary screen, cell-based, A549, cytoblot, luminescence, serum-stimulated (AID 1158); settings: A549 phospho-S6 cytoblot, 5 h, higher = more signal;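 further: serum-stimulated A549 lung adenocarcinoma cells; signal is phosphorylated S6 detected by cytoblot immunostaining with HRP secondary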
# [18] = biological target: NADPH oxidase 2 (Homo sapiens) (UniProt P04839); assay: NOX2-dependent H2O2 signal modulators, primary screen, NOX inhibitor project, cell-based, HEK293-NOX2, PMA-stimulated, Amplex Red fluorescence (AID 1159); settings: 45 min, higher = more signal, called active from +8 up or from −8 down; further: test concentration not given here
# Sequence of NADPH oxidase 2 (Homo sapiens) (P04839 whole entry, looked up): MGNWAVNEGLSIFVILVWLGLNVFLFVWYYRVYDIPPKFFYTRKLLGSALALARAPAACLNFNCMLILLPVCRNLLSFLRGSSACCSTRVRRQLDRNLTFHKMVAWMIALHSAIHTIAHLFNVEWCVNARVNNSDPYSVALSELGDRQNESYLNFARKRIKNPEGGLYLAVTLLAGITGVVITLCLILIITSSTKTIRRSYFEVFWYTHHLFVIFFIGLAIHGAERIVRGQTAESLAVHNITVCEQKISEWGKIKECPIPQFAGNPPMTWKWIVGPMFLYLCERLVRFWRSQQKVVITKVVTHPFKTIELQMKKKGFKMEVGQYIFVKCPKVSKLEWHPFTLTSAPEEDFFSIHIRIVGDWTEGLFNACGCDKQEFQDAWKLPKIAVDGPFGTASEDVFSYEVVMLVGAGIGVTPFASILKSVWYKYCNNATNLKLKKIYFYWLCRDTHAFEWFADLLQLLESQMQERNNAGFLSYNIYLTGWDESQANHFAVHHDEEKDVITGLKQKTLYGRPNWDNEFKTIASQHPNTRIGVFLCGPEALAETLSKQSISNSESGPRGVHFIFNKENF
# [19] = biological target: NADPH oxidase 4 (Homo sapiens) (UniProt Q9NPH5); assay: NOX4-dependent H2O2 signal modulators, primary screen, NOX inhibitor project, cell-based, HEK293-NOX4, tetracycline-induced, Amplex Red fluorescence (AID 1160); settings: 45 min, higher = more signal, called active from +8 up or from −8 down
# Sequence of NADPH oxidase 4 (Homo sapiens) (Q9NPH5 whole entry, looked up): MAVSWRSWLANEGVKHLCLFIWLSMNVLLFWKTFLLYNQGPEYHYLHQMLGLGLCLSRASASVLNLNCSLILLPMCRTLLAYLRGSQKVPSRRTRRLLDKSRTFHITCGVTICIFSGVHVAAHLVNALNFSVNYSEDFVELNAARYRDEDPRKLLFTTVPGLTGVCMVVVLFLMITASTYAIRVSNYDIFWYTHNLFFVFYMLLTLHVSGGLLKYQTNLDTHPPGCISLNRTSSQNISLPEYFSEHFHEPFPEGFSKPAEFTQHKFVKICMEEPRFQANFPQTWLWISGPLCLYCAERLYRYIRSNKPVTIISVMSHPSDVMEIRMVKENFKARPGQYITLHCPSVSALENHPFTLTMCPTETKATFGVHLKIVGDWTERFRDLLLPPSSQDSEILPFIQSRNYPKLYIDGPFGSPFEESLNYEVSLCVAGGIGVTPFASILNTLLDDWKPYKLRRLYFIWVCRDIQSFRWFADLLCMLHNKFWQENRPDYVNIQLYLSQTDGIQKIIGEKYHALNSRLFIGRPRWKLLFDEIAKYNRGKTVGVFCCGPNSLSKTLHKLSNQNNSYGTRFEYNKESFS
# [20] = biological target: NADPH oxidase 5 (Homo sapiens) (UniProt Q96PH1); assay: NOX5-dependent H2O2 signal modulators, primary screen, NOX inhibitor project, cell-based, HEK293-NOX5, Amplex Red fluorescence (AID 1161); settings: HEK293-NOX5, ionomycin, 45 min, higher = more signal
# Sequence of NADPH oxidase 5 (Homo sapiens) (Q96PH1 whole entry, looked up): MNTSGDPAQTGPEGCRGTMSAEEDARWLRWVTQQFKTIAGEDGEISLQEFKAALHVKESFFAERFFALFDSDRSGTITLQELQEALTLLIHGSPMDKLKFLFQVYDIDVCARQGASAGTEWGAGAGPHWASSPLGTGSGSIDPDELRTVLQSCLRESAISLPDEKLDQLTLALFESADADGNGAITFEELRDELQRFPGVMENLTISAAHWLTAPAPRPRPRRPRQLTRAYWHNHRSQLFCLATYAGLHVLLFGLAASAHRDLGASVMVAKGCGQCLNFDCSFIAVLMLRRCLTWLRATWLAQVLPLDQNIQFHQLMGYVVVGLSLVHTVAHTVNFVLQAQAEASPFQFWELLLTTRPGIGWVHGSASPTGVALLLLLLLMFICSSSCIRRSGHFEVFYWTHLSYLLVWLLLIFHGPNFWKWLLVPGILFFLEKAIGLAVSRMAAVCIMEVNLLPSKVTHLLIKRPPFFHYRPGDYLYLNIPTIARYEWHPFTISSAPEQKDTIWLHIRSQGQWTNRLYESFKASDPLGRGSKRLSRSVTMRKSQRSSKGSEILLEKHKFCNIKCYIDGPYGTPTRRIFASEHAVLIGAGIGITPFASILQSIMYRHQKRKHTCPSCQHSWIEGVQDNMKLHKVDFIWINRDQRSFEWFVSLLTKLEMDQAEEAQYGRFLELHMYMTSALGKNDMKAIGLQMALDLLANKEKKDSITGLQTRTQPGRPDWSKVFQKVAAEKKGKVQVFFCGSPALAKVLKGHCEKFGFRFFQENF
Compound,composite z-score [1],z-score [2],z-score [3],z-score [4],z-score [5],composite z-score [6],composite z-score [7],composite z-score (Torsin-1A (Homo sapiens) [8]),composite z-score (Torsin-1A (Homo sapiens) [9]),composite z-score [10],z-score [11],composite z-score [12],z-score [13],z-score [14],z-score [15],z-score [16],z-score [17],z-score [18],z-score [19],z-score [20]
COc1ccc(-c2cnnc(CCCn3ccnc3-c3ccccc3)n2)cc1,0.314,-4.68 (inactive),-0.459 (inactive),1.37 (inactive),-0.631 (inactive),0.22,-0.144,1.56,1.52,0.838,-0.249 (inactive),-0.0576,26.2 (active),9.62 (active),0.886 (inactive),0.982 (inactive),-0.714,1.27 (inactive),-0.372 (inactive),-1.2
O=C1[C@H]2[C@H]3[C@H](O)[C@H](O)CC(=NOC[C@@H](O)COCc4ccco4)[C@@H]3CC[C@H]2C(=O)N1Cc1ccc2c(c1)OCO2,0.0191,-0.0292 (inactive),0.878 (inactive),-0.0199 (inactive),0.506 (inactive),-0.436,-0.218,3.38,3,1.55,1.56 (inactive),-0.0984,30 (active),4.77 (inactive),0.826 (inactive),1.01 (inactive),0.236,-2.68 (inactive),0.499 (inactive),0.351
CCOC(=O)[C@H](CC(C)C)NC(=O)CCC1CC(OC(=O)NCc2ccc3c(c2)OCO3)CC2(CCCC(COC(=O)NCCC(C)C)O2)O1 (stereo not given in full),0.0093,-0.172 (inactive),-0.32 (inactive),-0.889 (inactive),0.128 (inactive),0.0476,-0.128,-0.0916,-0.0963,0.54,-0.213 (inactive),-0.768,2.17 (inactive),-0.299 (inactive),-0.443 (inactive),0.0255 (inactive),-0.0096,0.246 (inactive),0.115 (inactive),0.165
O=C1[C@H]2CCn3c(=O)n(Cc4cc5c(cc4Cl)OCO5)c(=O)n3[C@H]2[C@H](O)[C@@H]2O[C@H]12,-0.509,-0.926 (inactive),0.529 (inactive),-0.925 (inactive),-0.0963 (inactive),-0.0064,-0.215,-0.22,-0.343,0.853,0.709 (inactive),-0.196,0.439 (inactive),-0.511 (inactive),-0.277 (inactive),-0.212 (inactive),0.489,-0.664 (inactive),0.135 (inactive),0.336
CC(CCN1CCCc2nc(C)c(C)cc21)=NO[C@@H](C)c1cn([C@H](CO)Cc2ccccc2)nn1,0.0241,-0.0864 (inactive),0.0842 (inactive),-1.21 (inactive),-0.82 (inactive),0.525,0.153,0.639,0.686,0.71,1.15 (inactive),-0.193,0.202 (inactive),0.0178 (inactive),0.0882 (inactive),0.392 (inactive),0.137,-0.588 (inactive),0.313 (inactive),0.351
CON(C)C(=O)c1nnc2c(n1)[nH]c1ccccc12,0.0269,0.569 (inactive),0.555 (inactive),0.198 (inactive),0.275 (inactive),0.153,-0.101,0.275,0.333,0.928,-0.398 (inactive),-0.161,1.61 (inactive),0.235 (inactive),-0.322 (inactive),0.0008 (inactive),-0.133,1.04 (inactive),0.103 (inactive),0.836
O=C1C=C[C@@H](O)[C@@H]2[C@@H]3C(=O)N(Cc4ccc5c(c4)OCO5)C(=O)[C@@H]3CC[C@@H]12,0.538,-0.655 (inactive),0.917 (inactive),-0.567 (inactive),-0.332 (inactive),0.283,-0.307,0.376,0.123,0.499,0.038 (inactive),-0.0061,1.26 (inactive),-0.0262 (inactive),-0.556 (inactive),0.379 (inactive),0.182,1.41 (inactive),-1.55 (inactive),-0.372
CCN1C(=O)[C@H]2[C@H]3[C@H](O)[C@H](O)CC(=NO[C@H](C)c4cn([C@H](CO)Cc5ccccc5)nn4)[C@@H]3CC[C@H]2C1=O,0.217,0.399 (inactive),1.05 (inactive),-0.385 (inactive),-0.228 (inactive),0.307,-0.105,0.265,0.556,0.742,-0.238 (inactive),-0.323,0.334 (inactive),0.15 (inactive),-0.0073 (inactive),0.123 (inactive),-0.598,0.384 (inactive),0.293 (inactive),-0.116
